Assay [1] has as its target Sphingosine kinase 1 (Homo sapiens) (UniProt Q9NYA1). To be noted: at 1 µM.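 Also: mean SPHK1 inhibition value reported from the GSK PKIS kinase panel screen.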
Assay [2] concerns the target T1, Sphingosine kinase 2 (Homo sapiens) (UniProt Q9NRA0).
T1 sequence (whole entry): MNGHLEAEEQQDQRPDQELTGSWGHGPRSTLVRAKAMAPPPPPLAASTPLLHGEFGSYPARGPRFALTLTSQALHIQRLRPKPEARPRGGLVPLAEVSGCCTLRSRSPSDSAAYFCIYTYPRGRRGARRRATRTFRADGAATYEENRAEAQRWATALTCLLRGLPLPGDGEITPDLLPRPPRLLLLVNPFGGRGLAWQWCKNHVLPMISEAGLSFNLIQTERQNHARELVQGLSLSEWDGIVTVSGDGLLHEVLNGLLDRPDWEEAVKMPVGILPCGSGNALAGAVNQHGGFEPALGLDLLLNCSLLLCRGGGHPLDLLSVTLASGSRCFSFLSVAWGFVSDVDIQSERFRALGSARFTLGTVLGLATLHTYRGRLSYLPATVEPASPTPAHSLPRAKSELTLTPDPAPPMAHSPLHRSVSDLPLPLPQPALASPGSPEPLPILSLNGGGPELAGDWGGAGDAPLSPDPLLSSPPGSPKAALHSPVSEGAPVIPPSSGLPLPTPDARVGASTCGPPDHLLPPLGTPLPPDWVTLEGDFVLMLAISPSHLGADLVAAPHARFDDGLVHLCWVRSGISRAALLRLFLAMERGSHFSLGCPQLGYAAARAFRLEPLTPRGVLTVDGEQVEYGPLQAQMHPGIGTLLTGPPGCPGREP
To be noted: at 0.1 µM.

Assay [3] concerns the target T1, Sphingosine kinase 2 (Homo sapiens). The following applies: at 1 µM.
Assay [4] concerns the target Casein kinase II subunit alpha (Homo sapiens) (UniProt P68400). The following applies: at 0.1 µM.
Assay [5] has the same target. To be noted: at 1 µM.
For assay [6], the target named is T2, Inhibitor of nuclear factor kappa-B kinase subunit alpha (Homo sapiens) (UniProt O15111).
T2 sequence (whole entry): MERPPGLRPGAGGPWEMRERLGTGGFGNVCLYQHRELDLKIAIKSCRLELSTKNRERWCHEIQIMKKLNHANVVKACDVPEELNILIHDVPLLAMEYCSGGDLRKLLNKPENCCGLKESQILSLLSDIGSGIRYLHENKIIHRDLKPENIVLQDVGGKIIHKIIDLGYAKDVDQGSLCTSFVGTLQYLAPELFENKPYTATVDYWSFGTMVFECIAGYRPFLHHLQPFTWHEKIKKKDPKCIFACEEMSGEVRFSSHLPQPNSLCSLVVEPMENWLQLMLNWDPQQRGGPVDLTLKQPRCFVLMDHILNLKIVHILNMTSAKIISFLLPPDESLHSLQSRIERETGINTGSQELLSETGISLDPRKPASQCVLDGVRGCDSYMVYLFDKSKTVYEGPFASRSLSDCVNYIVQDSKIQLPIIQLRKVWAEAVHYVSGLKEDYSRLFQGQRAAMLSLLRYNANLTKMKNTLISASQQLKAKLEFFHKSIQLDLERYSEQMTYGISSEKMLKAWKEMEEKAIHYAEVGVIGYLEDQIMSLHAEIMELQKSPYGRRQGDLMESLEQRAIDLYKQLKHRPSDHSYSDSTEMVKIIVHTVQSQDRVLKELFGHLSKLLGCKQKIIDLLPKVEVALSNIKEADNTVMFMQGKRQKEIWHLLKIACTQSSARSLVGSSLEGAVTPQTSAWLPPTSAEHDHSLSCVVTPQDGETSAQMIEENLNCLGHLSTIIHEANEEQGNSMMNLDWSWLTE
The following applies: at 0.1 µM.

For assay [7], the target named is T2, Inhibitor of nuclear factor kappa-B kinase subunit alpha (Homo sapiens). The following applies: at 1 µM.
Assay [8] has as its target T3, Inhibitor of nuclear factor kappa-B kinase subunit beta (Homo sapiens) (UniProt O14920).
T3 sequence (whole entry): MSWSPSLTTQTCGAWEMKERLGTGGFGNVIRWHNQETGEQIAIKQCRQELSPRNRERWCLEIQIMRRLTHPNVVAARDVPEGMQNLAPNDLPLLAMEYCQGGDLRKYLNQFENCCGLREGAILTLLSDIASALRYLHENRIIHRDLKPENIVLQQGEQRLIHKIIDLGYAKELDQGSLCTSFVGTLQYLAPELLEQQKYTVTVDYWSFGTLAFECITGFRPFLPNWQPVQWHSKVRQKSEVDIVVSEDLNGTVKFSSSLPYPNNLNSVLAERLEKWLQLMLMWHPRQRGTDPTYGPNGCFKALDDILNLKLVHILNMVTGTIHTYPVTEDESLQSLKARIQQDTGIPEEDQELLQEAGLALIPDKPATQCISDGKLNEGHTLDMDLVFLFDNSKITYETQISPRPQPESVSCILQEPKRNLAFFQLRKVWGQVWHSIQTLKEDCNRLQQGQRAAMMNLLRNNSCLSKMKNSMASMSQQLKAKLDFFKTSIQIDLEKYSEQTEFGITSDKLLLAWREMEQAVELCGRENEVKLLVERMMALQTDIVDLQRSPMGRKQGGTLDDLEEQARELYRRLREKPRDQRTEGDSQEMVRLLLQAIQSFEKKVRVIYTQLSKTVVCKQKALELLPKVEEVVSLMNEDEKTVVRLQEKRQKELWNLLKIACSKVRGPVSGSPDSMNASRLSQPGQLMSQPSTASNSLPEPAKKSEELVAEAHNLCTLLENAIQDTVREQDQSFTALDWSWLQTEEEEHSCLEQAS
The following applies: at 0.1 µM.

Assay [9] has as its target T3, Inhibitor of nuclear factor kappa-B kinase subunit beta (Homo sapiens). The following applies: at 1 µM.
Assay [10] addresses T4, Inhibitor of nuclear factor kappa-B kinase subunit epsilon (Homo sapiens) (UniProt Q14164).
T4 sequence (whole entry): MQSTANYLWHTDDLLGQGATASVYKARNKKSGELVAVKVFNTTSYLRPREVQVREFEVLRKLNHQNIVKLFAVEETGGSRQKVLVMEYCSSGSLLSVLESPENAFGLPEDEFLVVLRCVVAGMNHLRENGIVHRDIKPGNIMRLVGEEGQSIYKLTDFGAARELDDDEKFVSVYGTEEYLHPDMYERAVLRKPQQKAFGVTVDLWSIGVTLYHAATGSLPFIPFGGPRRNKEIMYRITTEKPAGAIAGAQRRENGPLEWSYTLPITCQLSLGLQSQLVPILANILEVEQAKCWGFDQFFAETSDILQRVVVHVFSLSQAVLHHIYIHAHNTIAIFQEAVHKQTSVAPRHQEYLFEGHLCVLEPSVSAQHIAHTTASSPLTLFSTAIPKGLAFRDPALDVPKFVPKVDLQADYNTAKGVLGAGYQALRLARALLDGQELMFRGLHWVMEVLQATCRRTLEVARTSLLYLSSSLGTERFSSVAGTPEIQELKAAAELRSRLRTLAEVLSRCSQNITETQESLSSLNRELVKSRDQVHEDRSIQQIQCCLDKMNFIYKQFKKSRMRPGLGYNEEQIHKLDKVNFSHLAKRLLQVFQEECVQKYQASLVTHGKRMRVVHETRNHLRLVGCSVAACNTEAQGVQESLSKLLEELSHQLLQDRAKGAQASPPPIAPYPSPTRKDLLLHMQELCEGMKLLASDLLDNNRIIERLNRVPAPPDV
The following applies: at 0.1 µM.

Assay [11] concerns the target T4, Inhibitor of nuclear factor kappa-B kinase subunit epsilon (Homo sapiens). The following applies: at 1 µM.
The target of assay [12] is T5, Serine/threonine-protein kinase Nek1 (Homo sapiens) (UniProt Q96PY6).
T5 sequence (whole entry): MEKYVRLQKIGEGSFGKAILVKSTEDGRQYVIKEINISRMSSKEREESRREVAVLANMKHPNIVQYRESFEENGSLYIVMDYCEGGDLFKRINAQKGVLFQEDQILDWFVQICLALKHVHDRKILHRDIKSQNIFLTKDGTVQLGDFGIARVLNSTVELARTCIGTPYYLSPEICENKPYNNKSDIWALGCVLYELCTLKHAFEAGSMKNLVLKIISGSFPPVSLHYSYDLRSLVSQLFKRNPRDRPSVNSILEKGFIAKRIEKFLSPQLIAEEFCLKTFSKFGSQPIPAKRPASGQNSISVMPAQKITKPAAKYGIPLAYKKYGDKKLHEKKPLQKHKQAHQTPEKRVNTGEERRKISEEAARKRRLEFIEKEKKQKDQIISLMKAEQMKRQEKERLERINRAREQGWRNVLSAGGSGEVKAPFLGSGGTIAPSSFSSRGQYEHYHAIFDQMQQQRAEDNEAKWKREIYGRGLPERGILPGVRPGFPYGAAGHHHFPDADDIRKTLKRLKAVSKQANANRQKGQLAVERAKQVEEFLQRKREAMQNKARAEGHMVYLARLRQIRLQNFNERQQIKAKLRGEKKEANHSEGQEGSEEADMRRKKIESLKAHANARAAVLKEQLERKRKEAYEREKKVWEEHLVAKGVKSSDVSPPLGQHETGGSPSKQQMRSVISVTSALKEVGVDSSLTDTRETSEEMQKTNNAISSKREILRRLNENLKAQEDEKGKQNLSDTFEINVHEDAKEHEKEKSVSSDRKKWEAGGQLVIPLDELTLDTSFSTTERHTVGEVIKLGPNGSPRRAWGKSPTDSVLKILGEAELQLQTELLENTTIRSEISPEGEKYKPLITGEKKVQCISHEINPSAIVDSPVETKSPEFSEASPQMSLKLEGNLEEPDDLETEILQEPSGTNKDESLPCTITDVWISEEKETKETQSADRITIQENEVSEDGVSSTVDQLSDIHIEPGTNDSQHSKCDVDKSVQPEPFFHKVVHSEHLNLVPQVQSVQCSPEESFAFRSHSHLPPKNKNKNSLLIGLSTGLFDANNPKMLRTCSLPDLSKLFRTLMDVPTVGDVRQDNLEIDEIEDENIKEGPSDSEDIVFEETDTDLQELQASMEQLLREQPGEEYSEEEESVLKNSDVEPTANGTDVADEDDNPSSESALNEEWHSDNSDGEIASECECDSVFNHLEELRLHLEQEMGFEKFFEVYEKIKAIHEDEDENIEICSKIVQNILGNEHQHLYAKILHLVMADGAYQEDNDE
To be noted: at 0.1 µM.

Assay [13] addresses T5, Serine/threonine-protein kinase Nek1 (Homo sapiens). The following applies: at 1 µM.
Assay [14] has as its target T6, Serine/threonine-protein kinase Nek2 (Homo sapiens) (UniProt P51955).
T6 sequence (whole entry): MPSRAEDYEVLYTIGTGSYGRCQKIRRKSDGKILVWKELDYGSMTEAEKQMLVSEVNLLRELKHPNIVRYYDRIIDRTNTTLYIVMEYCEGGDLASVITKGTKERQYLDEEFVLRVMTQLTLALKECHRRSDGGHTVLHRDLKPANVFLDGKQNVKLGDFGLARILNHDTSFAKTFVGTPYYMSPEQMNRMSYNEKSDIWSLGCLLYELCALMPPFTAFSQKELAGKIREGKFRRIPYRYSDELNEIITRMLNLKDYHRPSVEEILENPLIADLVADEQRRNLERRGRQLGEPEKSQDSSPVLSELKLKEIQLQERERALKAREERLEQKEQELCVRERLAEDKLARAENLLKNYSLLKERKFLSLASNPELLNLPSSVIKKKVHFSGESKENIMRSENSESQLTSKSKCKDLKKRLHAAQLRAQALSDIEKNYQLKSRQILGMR
The following applies: at 0.1 µM.

The target of assay [15] is T6, Serine/threonine-protein kinase Nek2 (Homo sapiens). To be noted: at 1 µM.
Assay [16] concerns the target Serine/threonine-protein kinase Nek6 (Homo sapiens) (UniProt Q9HC98). The following applies: at 0.1 µM.
The target is the same in assay [17]. To be noted: at 1 µM.
Assay [18] concerns the target Serine/threonine-protein kinase Nek7 (Homo sapiens) (UniProt Q8TDX7). To be noted: at 0.1 µM.
For assay [19] the target is unchanged. The following applies: at 1 µM.
Assay [20] has as its target T7, Serine/threonine-protein kinase Nek9 (Homo sapiens) (UniProt Q8TD19).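 Also: reported value is the mean percent inhibition of NEK9.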
T7 sequence (whole entry): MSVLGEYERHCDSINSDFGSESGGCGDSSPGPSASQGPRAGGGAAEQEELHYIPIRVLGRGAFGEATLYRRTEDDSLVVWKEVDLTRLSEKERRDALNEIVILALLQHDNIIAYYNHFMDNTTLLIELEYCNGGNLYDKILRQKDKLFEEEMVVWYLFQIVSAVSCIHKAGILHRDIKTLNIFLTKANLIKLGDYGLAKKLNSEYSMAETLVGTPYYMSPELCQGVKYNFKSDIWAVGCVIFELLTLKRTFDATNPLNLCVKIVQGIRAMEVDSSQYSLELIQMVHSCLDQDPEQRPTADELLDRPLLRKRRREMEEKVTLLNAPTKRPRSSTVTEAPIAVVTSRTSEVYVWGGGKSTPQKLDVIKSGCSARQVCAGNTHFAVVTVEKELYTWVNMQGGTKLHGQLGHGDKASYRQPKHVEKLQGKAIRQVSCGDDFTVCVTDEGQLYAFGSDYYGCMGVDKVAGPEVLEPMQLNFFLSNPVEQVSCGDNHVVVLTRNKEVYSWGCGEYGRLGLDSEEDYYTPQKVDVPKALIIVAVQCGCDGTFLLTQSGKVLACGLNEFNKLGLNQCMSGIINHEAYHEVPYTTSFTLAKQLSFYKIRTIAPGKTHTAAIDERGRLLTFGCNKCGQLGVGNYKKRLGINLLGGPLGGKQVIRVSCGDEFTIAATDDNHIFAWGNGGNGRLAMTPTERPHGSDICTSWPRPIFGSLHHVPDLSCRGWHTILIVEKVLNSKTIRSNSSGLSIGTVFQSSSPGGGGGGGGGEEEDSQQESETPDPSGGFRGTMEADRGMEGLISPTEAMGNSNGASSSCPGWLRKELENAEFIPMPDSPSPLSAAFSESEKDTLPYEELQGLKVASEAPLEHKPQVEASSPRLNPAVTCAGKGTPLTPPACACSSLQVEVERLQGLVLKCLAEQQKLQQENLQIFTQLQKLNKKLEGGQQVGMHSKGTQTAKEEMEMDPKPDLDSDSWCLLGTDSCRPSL
The following applies: at 0.1 µM.

Chain of Serine/threonine-protein kinase Nek7 (Homo sapiens) (Q8TDX7 whole entry, looked up): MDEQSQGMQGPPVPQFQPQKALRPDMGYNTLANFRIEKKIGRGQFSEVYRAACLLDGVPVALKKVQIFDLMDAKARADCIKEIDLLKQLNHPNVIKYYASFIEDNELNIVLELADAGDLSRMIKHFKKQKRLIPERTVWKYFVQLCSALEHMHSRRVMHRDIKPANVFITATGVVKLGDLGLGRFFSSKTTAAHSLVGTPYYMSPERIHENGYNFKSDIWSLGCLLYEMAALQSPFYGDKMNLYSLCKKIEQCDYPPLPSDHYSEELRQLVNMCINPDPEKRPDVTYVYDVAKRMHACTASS
Chain of Serine/threonine-protein kinase Nek6 (Homo sapiens) (Q9HC98 whole entry): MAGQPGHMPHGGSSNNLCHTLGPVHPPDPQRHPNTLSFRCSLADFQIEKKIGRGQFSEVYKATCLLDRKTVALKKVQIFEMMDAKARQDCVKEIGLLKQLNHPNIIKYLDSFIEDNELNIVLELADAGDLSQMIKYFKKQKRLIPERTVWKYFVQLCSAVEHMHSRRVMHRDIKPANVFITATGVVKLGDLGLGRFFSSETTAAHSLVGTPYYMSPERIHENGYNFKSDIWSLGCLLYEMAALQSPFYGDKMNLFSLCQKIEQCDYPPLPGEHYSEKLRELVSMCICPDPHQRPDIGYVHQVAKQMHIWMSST
Chain of Casein kinase II subunit alpha (Homo sapiens) (P68400 whole entry, looked up): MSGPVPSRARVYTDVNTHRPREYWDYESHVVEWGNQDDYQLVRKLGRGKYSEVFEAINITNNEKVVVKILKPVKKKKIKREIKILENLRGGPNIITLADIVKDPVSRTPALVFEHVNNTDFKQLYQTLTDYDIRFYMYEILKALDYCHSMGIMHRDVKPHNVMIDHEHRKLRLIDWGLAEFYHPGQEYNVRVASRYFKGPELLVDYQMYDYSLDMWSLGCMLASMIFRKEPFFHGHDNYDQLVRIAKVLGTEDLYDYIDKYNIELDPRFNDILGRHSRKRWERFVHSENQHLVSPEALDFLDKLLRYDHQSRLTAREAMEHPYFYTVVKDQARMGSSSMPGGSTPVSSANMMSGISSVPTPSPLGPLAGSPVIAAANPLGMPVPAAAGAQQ
Chain of Sphingosine kinase 1 (Homo sapiens) (Q9NYA1 whole entry): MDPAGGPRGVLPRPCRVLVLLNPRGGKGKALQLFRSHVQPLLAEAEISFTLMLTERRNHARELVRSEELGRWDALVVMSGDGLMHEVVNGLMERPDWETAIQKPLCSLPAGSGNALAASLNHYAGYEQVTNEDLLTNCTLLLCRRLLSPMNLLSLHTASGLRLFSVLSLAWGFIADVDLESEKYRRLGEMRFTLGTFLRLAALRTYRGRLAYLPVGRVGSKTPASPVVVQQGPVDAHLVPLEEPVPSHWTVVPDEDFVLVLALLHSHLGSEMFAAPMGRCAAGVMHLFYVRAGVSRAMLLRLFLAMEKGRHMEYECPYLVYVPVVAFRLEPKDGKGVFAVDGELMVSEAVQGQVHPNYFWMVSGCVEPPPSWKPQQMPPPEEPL

In the case of `COc1c(C(N)=O)cc(-c2ccc(Cl)cc2)cc1-c1ccc(S(N)(=O)=O)cc1`, the inhibition in assay [1] is 0.21%; in assay [2] it was -0.78%; in [3] it was 0.28%; in assay [4], 1.48%; in [5] it was 3.63%; in [6], 2.15%. In addition, the inhibition in [7] is 1.32%; in [8] it was 6.58%; in assay [9], 4.61%; in assay [10], 8.74%; in assay [11] it was 5.47%; in [12] it was 2.17%. The inhibition in assay [13] was determined as 4.16%; in [14], 6.76%; in assay [15] it was 5.43%; in assay [16], 0.6%; in assay [17], 1.71%; in assay [18] it was 4.31%. Moreover, the inhibition in assay [19] was 10.4%; in [20], 4.85%.
